Reference: PubChem BioAssay (Tox21)
Values joined by “and” are separate entries in the source; they are usually repeats but may differ in a detail not shown here. Identical values can stand only once. Inconclusive results are not listed. Where a call stands in place of a potency, no number is given. A structure can be active in one record and inactive in another. Active and inactive are the calls of the source. Calls follow the shape of the dose curve; as a rule, active = well fitted curve in the direction sought with a large enough effect in the repeat runs; inconclusive = weak or mixed curves; inactive = no such curve, though single readings can be large; an effect the other way counts as inactive or inconclusive.

How the values were obtained:
[1] = Human pregnane X receptor (PXR) small molecule agonists, qHTS cell viability counter screen (AID 1346977); also: nearly all actives have a fitted effect of over 50% in size; also: potency is read from the fitted curve at half-maximal effect
Procedure, shortened: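 Tox21 qHTS format; PXR-Luc HepG2, 2,000/well, charcoal-stripped FBS 5%. Cpd exposure 24hr. Read: CellTiter-Fluor fluorescence, multiplexed with luciferase.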

[2] = Caspase-3/7 induction in HepG2 cells by small molecules, qHTS assay (AID 1346978); also: nearly all actives have a fitted effect of over 15% in size; also: potency is read from the fitted curve at half-maximal effect
Procedure, shortened: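 Wild-type HepG2 cells (2,000/well) were settled 5 h at 37 C, 5% CO2, then exposed to compounds in DMSO for 17 h. Caspase-3/7 activity was read by luminescence 30 min after adding Caspase-Glo 3/7 reagent at room temperature.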

[3] = Caspase-3/7 induction in CHO-K1 cells by small molecules, qHTS cell viability counter screen (AID 1346979); also: nearly all actives have a fitted effect of over 35% in size; also: potency is read from the fitted curve at half-maximal effect
Procedure, shortened: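 CellTiter-Fluor viability check, qHTS format: wild-type CHO-K1, 16hr compound treatment, 1hr reagent incubation, fluorescence read.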

[4] = Caspase-3/7 induction in CHO-K1 cells by small molecules, qHTS assay (AID 1346980); also: nearly all actives have a fitted effect of over 15% in size
Procedure, shortened: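 Wild-type cells were seeded at 1,500 per well and settled 5 hr at 37 C, 5% CO2, then exposed to DMSO-dissolved compounds for 17 hr. Caspase-Glo 3/7 reagent was added, and luminescence was read after 30min at room temperature.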

[5] = Caspase-3/7 induction in HepG2 cells by small molecules, qHTS cell viability counter screen (AID 1346981); also: series mostly up to about 92 µM; nearly all actives have a fitted effect of over 30% in size
Procedure, shortened: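 In this quantitative HTS counter screen, compounds delivered in DMSO were left on unmodified HepG2 cells for 16 hr at 37 C. Viability was then determined fluorometrically with CellTiter-Fluor, in parallel with caspase-3/7 induction in the same wells.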

[6] = target: Nuclear receptor subfamily 1 group I member 2 (Rattus norvegicus) (UniProt Q9R1A7); experiment: Rat pregnane X receptor (rPXR) activation by small molecules, qHTS assay (AID 1346983); conditions: rPXR luciferase reporter cells, One-Glo luminescence, 24 h; max activation: stronger effect = higher value; also: nearly all actives have a fitted effect of over 20% in size
Procedure, shortened: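 Cell-based rPXR luciferase reporter assay, 2,000 cells per well, rested 5hr at 37 C before compound addition in DMSO, then 24 hr at 37 C. One-Glo reagent was added and luminescence read after 30 min at room temperature.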

[7] = target: Nuclear receptor subfamily 1 group I member 2 (Homo sapiens) (UniProt O75469); experiment: CYP3A4 induction through human pregnane X receptor (PXR) by small molecules, qHTS assay (AID 1346984); also: nearly all actives have a fitted effect of over 40% in size
Procedure, shortened: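 Induction measured in HepG2-based DPX-2 cells co-expressing human PXR and a CYP3A4 promoter-driven luciferase. After a 24-hour compound exposure, cells received CYP3A4 luciferin substrate at 3uM final for 3 hours, and light output was then recorded.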

[8] = target: Nuclear receptor subfamily 1 group I member 2 (Homo sapiens) (UniProt O75469); experiment: Human pregnane X receptor (PXR) activation by small molecules, qHTS assay (AID 1346985); also: nearly all actives have a fitted effect of over 40% in size; also: potency is read from the fitted curve at half-maximal effect
Procedure, shortened: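 DPX-2 cells (HepG2 co-transfected with a PXR response element and a CYP3A4-promoter luciferase construct) were seeded at 2,000 per well, rested 5 hr at 37C, then exposed to DMSO-dissolved compounds for 24 hr. Activation was read as luciferase luminescence.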

[9] = target: Cytochrome P450 2D6 (Homo sapiens) (UniProt P10635); experiment: Cytochrome P450 Family 2 Subfamily D Member 6 (CYP2D6) small molecule antagonists: luciferase reporter qHTS assay (AID 1671196); also: nearly all actives have a fitted effect of over 50% in size; also: potency is read from the fitted curve at half-maximal effect
Procedure, shortened: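 Test chemicals meet CYP2D6 plus proluciferin substrate (10 min, RT); NADPH regenerating solution then drives turnover for 1 h. Detection reagent halts the reaction; luminescence measured after 20 min.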

[10] = target: Cytochrome P450 2C9 (Homo sapiens) (UniProt P11712); experiment: Cytochrome P450 Family 2 Subfamily C Member 9 (CYP2C9) small molecule antagonists: luciferase reporter qHTS assay (AID 1671198); also: nearly all actives have a fitted effect of over 50% in size; also: potency is read from the fitted curve at half-maximal effect
Procedure, shortened: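 CYP2C9 activity was measured with a P450-Glo proluciferin substrate. Enzyme–substrate mix was held with compound for 10 min at room temperature, then NADPH regeneration solution was added for 1 h at 37C. Luciferin product was read as luminescence.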

[11] = target: Cytochrome P450 1A2 (Homo sapiens) (UniProt P05177); experiment: Cytochrome P450 Family 1 Subfamily A Member 2 (CYP1A2) small molecule antagonists: luciferase reporter qHTS assay (AID 1671199); also: nearly all actives have a fitted effect of over 50% in size; also: potency is read from the fitted curve at half-maximal effect
Procedure, shortened: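 Steps: enzyme-substrate mix dispensed; test compounds and furafylline control pinned in; 10 min room temperature; NADPH regeneration solution added, 1 h; reaction stopped with luciferin detection reagent; luminescence read after 20 min.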

[12] = target: Voltage-gated inwardly rectifying potassium channel KCNH2 (Homo sapiens) (UniProt Q12809); experiment: Human Ether-a-go-go-Related Gene (hERG) channel small molecule antagonists: fluorescence cell-based qHTS assay (AID 1671200)
Procedure, shortened: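 Kinetic two-minute fluorescence traces, sampled at 1 s, were collected following thallium stimulus of U2OS cells (1000 per well) that had been cultured overnight at 37 C and loaded with FluxOR II.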

[13] = target: Cytochrome P450 3A4 (Homo sapiens) (UniProt P08684); experiment: Cytochrome P450 Family 3 Subfamily A Member 4 (CYP3A4) small molecule antagonists: luciferase reporter qHTS assay (AID 1671201); also: nearly all actives have a fitted effect of over 50% in size; also: potency is read from the fitted curve at half-maximal effect
Procedure, shortened: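 Proluciferin-to-luciferin conversion by CYP3A4, NADPH-regenerated, 1 h RT; luminescence read as RLU. Ketoconazole as control.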

[14] = target: Nuclear receptor subfamily 1 group I member 2 (Homo sapiens) (UniProt O75469); experiment: Human pregnane X receptor (PXR) small molecule agonists, qHTS assay (AID 1346982); also: nearly all actives have a fitted effect of over 35% in size; also: potency is read from the fitted curve at half-maximal effect
Procedure, shortened: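 Reporter HepG2 cells expressing PXR-Luc are cultured in charcoal-stripped FBS (5%), treated with compounds for 24 hr at 37 C, and assayed by ONE-Glo luminescence after 30 min at room temperature.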

[15] = target: Cytochrome P450 2C19 (Homo sapiens) (UniProt P33261); experiment: Cytochrome P450 Family 2 Subfamily C Member 19 (CYP2C19) small molecule antagonists: luciferase reporter qHTS assay (AID 1671197); also: nearly all actives have a fitted effect of over 65% in size; also: potency is read from the fitted curve at half-maximal effect
Procedure, shortened: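 First, compounds are pinned into enzyme-substrate mix and held 10 min at room temperature. Second, NADPH regeneration solution is added and plates incubate 1 h at 37C. Third, detection reagent is added and luminescence read after 20 min.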

Sequence of Cytochrome P450 2C19 (Homo sapiens) (P33261 whole entry, looked up): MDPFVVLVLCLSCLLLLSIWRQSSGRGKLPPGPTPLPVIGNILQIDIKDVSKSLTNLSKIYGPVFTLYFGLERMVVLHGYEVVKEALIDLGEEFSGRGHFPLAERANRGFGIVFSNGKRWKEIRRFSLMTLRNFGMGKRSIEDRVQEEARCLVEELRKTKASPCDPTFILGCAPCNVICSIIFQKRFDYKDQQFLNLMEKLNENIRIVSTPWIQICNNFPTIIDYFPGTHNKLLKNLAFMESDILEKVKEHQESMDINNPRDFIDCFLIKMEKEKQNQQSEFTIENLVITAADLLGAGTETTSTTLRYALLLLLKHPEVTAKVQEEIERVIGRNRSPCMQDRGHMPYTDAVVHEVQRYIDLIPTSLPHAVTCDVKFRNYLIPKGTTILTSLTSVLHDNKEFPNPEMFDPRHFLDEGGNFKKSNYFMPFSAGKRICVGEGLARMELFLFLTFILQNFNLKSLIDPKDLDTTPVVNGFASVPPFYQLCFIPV
Sequence of Cytochrome P450 2C9 (Homo sapiens) (P11712 whole entry, looked up): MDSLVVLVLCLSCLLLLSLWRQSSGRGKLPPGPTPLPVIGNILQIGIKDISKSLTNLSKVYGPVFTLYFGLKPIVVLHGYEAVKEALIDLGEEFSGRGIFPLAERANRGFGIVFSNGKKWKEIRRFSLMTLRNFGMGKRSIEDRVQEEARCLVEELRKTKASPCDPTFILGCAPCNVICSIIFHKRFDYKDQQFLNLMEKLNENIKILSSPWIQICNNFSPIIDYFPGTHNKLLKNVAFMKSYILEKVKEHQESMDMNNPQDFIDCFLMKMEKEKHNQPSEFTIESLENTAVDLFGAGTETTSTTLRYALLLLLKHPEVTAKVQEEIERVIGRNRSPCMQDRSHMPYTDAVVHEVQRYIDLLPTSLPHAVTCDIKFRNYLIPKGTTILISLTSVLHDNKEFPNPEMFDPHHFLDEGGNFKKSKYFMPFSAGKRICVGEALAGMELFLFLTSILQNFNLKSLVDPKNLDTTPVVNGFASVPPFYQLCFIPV
Sequence of Nuclear receptor subfamily 1 group I member 2 (Homo sapiens) (O75469 whole entry, looked up): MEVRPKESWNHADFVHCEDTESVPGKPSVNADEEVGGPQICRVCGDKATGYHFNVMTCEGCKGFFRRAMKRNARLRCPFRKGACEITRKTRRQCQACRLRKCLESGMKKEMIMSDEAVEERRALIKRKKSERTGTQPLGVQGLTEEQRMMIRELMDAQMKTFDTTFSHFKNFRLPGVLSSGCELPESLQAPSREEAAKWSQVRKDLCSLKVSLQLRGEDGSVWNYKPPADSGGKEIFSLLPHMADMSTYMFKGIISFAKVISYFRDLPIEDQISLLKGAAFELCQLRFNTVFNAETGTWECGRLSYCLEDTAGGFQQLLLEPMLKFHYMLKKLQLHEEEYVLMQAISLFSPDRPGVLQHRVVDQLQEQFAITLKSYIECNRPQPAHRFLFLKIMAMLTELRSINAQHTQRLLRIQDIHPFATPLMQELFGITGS
Sequence of Nuclear receptor subfamily 1 group I member 2 (Rattus norvegicus) (Q9R1A7 whole entry, looked up): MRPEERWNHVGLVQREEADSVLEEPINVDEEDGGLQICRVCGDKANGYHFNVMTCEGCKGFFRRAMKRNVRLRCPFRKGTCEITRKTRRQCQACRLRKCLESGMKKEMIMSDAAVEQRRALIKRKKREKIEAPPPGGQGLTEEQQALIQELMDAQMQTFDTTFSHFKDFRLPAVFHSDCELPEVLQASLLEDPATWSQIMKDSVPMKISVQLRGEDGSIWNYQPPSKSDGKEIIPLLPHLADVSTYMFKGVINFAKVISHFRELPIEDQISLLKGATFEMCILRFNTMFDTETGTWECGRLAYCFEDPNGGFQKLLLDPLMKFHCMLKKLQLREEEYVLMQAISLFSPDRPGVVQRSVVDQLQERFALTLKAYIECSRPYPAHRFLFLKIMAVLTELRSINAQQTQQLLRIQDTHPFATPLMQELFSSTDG
Sequence of Cytochrome P450 1A2 (Homo sapiens) (P05177 whole entry, looked up): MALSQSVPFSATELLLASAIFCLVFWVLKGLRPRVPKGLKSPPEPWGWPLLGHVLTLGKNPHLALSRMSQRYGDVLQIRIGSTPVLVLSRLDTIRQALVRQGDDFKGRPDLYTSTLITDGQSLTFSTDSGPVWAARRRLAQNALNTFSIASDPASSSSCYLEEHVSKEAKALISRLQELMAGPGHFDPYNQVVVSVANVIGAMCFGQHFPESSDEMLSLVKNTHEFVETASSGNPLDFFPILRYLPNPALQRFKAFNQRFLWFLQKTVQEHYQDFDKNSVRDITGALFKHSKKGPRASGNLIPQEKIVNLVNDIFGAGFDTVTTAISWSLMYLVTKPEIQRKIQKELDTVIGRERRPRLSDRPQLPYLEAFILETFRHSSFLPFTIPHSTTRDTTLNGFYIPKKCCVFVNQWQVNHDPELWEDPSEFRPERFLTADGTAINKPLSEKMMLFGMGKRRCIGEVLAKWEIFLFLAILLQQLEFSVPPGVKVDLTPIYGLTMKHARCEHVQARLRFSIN
Sequence of Cytochrome P450 2D6 (Homo sapiens) (P10635 whole entry, looked up): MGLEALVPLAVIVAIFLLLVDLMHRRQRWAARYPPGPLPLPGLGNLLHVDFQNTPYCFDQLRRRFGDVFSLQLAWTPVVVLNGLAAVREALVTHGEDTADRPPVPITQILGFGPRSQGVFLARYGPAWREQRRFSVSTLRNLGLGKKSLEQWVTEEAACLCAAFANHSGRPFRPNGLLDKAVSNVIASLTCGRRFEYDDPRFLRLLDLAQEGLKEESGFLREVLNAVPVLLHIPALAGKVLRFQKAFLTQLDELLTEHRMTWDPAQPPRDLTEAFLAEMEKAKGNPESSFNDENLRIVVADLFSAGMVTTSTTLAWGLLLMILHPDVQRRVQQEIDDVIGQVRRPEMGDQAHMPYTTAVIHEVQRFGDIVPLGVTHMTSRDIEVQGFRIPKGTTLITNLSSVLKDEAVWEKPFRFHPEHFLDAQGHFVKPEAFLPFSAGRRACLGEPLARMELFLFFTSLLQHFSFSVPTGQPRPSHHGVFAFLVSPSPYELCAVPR
Sequence of Cytochrome P450 3A4 (Homo sapiens) (P08684 whole entry, looked up): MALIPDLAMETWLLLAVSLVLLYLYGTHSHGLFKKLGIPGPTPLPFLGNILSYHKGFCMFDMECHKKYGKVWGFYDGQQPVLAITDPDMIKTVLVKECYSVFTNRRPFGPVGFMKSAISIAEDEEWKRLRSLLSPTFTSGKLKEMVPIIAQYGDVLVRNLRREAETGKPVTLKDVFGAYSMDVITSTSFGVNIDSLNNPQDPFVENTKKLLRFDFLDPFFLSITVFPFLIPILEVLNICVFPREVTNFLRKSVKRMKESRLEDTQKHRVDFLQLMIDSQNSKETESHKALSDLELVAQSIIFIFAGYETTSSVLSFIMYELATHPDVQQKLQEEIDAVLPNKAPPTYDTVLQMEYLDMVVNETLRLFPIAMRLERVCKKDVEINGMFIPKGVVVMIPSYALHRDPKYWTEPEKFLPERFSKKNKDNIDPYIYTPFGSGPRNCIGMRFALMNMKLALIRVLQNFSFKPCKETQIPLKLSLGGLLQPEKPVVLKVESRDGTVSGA
Sequence of Voltage-gated inwardly rectifying potassium channel KCNH2 (Homo sapiens) (Q12809 whole entry, looked up): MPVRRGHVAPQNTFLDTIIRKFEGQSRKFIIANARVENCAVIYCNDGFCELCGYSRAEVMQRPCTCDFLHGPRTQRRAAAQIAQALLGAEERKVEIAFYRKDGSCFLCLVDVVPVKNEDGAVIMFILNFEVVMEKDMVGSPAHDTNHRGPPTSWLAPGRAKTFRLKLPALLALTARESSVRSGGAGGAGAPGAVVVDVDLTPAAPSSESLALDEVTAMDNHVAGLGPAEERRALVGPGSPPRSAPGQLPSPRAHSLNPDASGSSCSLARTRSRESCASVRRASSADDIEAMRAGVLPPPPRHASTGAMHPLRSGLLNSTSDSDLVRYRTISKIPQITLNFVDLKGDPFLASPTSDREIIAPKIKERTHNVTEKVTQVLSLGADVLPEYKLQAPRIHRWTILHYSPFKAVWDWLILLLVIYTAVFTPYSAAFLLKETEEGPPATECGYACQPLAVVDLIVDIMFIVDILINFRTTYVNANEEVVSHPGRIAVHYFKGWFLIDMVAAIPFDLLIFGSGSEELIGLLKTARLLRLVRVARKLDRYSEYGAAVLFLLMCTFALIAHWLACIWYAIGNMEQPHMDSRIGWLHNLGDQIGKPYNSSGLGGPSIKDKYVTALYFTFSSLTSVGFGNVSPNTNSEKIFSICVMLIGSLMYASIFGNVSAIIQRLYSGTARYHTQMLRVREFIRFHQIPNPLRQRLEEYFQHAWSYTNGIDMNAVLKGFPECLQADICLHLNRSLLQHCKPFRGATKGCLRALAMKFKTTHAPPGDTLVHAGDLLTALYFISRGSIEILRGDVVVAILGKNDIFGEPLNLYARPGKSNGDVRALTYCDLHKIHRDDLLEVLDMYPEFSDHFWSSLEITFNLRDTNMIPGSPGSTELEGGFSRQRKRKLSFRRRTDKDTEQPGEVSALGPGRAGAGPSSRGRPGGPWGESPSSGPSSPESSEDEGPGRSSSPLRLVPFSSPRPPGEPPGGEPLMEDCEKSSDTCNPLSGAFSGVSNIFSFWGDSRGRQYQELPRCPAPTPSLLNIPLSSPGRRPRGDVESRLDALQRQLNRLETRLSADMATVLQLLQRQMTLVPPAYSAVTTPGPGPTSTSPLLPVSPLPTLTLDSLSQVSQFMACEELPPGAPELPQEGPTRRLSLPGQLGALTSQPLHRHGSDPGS

SMILES | Potency [1] | Potency [2] | Potency [3] | Potency [4] | Potency [5] | max activation [6] | Potency [7] | Potency [8] | Potency [9] | Potency [10] | Potency [11] | Potency [12] | Potency [13] | Potency [14] | Potency [15]
CCCC(=O)O | inactive | inactive | inactive | inactive | inactive | -1.54% (inactive) | inactive | inactive | inactive | inactive | inactive | inactive | inactive | – | –
Oc1ccc(O)cc1 | inactive | inactive | 43 µM (active) and 68.6 µM (active) | inactive | inactive | – | – | – | inactive | – | inactive | inactive | inactive | 54.2 µM (active) and inactive | inactive
COc1ccc(C(=O)CC(=O)c2ccc(C(C)(C)C)cc2)cc1 | inactive | inactive | inactive | inactive | inactive | -2.2% (inactive) | inactive | inactive | 38.3 µM (active) and inactive | 21.5 µM (active) | 34.1 µM (active) | inactive | inactive | – | 8.57 µM (active) and inactive
CC1=CC2C3CC(C=C3C)C2C1 (stereo not given) | inactive | inactive | inactive | inactive | inactive | – | – | – | inactive | inactive | inactive | inactive | inactive and 12.6 µM (active) | inactive and 27.3 µM (active) | inactive and 39.9 µM (active)
S=C(NC1CCCCC1)NC1CCCCC1 | inactive | inactive | 60 µM (active) and 43.3 µM (active) | inactive | inactive | – | – | – | 31.1 µM (active) and 22.4 µM (active) | 12.4 µM (active) and 35.6 µM (active) | 78.1 µM (active) and inactive | inactive | 17.5 µM (active) and 28.3 µM (active) | 26.8 µM (active) and 19.3 µM (active) | 7.81 µM (active) and 8.94 µM (active)
OCCO | inactive | inactive | inactive | inactive | inactive | – | – | – | 34.6 µM (active) and inactive | inactive | inactive | inactive | inactive | inactive | inactive
CN(C)CCC=C1c2ccccc2CCc2ccccc21 | 44.7 µM (active) and 48.6 µM (active) and 26.6 µM (active) | 68.6 µM (active) and inactive | 61.1 µM (active) | inactive | inactive | – | – | – | 2.52 µM (active) and 5.64 µM (active) and 5.49 µM (active) | inactive | inactive | – | inactive | 19.3 µM (active) and inactive | 7.97 µM (active) and 31.7 µM (active)
Cc1ccc2c(n1)Oc1ccc(C(C)C(=O)OCC(=O)N(C)C)cc1C2 (stereo not given) | inactive | inactive | inactive | inactive | inactive | – | – | – | 38.9 µM (active) | 21.9 µM (active) | inactive | inactive | inactive | 21.1 µM (active) and 11.9 µM (active) | 17.4 µM (active)
C[Si](C)(C)O[Si](C)(C)C | inactive | inactive | inactive | inactive | inactive | -1.76% (inactive) | inactive | inactive | inactive | inactive | inactive | inactive | inactive | – | inactive
CCCCOCCOCCO | inactive | inactive | inactive | inactive | inactive | – | – | – | inactive | inactive | inactive | inactive | inactive | inactive | inactive
CCC(C)c1ccccc1O (stereo not given) | inactive | inactive | inactive | inactive | inactive | – | – | – | inactive | – | – | inactive | inactive | inactive | inactive
CCOC(=O)C(C#N)=C(c1ccccc1)c1ccccc1 | inactive | inactive | inactive | inactive | inactive | – | – | 12.6 µM (active) | inactive | 5.03 µM (active) and 4.9 µM (active) | 3.56 µM (active) and 1.62 µM (active) | inactive | inactive | 24.3 µM (active) and 11.9 µM (active) | 5.64 µM (active) and 4.9 µM (active)
CCCCOCCOCCOCCO | inactive | inactive | inactive | inactive | inactive | – | – | – | inactive | inactive | – | inactive | inactive | – | inactive
CCCCC(CC)COC(=O)c1ccc(N(C)C)cc1 (stereo not given) | inactive | inactive | inactive | – | inactive | -1.01% (inactive) | inactive | inactive | 30.9 µM (active) | 31.9 µM (active) and 17.8 µM (active) and 15.5 µM (active) | 12.7 µM (active) and 7.1 µM (active) and 4.56 µM (active) | inactive | inactive | inactive and 54.5 µM (active) | 40.1 µM (active) and 20 µM (active) and 6.92 µM (active)
